Out of some 410,000 compounds screened, about 310 (0.076%) were called active. About 2% were inconclusive and are not listed. Many of the other results were omitted from the sample, so actives are more common in it than they were. Unmarked numbers belong to inactive results. The call rests on the fitted dose curve; in most records, active means well fitted activation curve with a large enough effect; inconclusive means small, poorly fitted or top-dose-only effect, or another doubt; inactive means no such curve, though single readings can be large or run the other way.
These molecules were tested against Parathyroid hormone/parathyroid hormone-related peptide receptor (Homo sapiens) (UniProt Q03431) (assay: qHTS for PTHR1 Agonists: Primary Screen). Settings: HEK293 GP2 PTHR1 cells, GloSensor cAMP luminescence, 1 h; series mostly up to 115 µM; activation: at the top concentration.
Source text: The goal of the proposed studies is to discover new compounds that act as potent agonists on the parathyroid hormone receptor type-1 (PTHR1). The PTHR1 plays critical roles in maintaining blood calcium and phosphate levels, as well as in controlling bone remodeling. PTHR1 agonists could thus be useful for treating diseases such as hypoparathyroidism and osteoporosis. In the former disease, an agonist drug would help maintain normal blood calcium and phosphate levels under conditions of parathyroid hormone deficiency. In the latter disease, an agonist drug would stimulate new bone formation and thus reduce the risk of fracture, under conditions of bone fragility, as occurs in aging.
To that end, we performed a quantitative high-throughput screening (qHTS) of the Molecular Libraries Probe Centers Network (MLPCN) compound libraries at the NIH Chemical Genomics Center (NCGC) for the parathyroid hormone receptor type-1 (PTHR1) using a unique HEK-293-derived cell line (GP2) that expresses the PTHR1 and a glosensor cAMP reporter construct.
NIH Molecular Libraries Probe Production Centers Network [MLPCN]
NIH Chemical Genomics Center [NCGC]
Assay Submitter (PI): Thomas Gardella, Massachusetts General Hospital
4 microL are dispensed into a 1536-well micro plate to yield 3,000 cells/well. The plates are then incubated overnight, after which 4 microL of 0.5 mM of BIoTium Luciferin plus 0.5 mM IBMX are added. They are then incubated at 37 degree for one hour before 23 nL of compounds are added through pinning and then incubated at 37 degree again for another hour. After the plates are kept at room temperature for 15 min before they are read on the ViewLux to measure luminescence.
Further: nearly all actives have a fitted effect of over 55% in size.
Potency means the concentration at half of the fitted maximal effect.

Sequence of Parathyroid hormone/parathyroid hormone-related peptide receptor (Homo sapiens) (Q03431 whole entry, looked up): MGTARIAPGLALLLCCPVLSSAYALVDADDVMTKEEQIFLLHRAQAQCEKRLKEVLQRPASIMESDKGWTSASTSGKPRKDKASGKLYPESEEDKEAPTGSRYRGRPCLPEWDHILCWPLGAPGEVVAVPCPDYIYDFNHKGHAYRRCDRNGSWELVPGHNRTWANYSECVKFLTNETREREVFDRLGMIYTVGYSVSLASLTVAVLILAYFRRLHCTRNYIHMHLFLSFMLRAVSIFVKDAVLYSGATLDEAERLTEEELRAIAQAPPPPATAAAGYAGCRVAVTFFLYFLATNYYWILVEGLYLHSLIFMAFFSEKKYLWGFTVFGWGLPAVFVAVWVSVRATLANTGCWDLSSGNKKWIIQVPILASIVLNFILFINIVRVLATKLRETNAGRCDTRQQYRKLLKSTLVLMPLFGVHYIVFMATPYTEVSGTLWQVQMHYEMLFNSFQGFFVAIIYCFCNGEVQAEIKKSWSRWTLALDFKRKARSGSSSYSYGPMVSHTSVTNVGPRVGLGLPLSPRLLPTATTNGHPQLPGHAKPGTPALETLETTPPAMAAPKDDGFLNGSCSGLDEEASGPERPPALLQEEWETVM

Row | SMILES | activation | outcome | Potency
1 | NS(=O)(=O)c1ccc(CCNC(=O)CCCn2c(SCC(=O)N3CCCC3)nc3ccsc3c2=O)cc1 | – | – | 21.6 µM (active)
2 | CCN(CC)c1ccc(NS(=O)(=O)c2cc(-c3cc(C)no3)ccc2C)c(C)c1 | -70.5% | – | –
3 | COc1cccc(CNC(=O)C2CCC(CNS(=O)(=O)c3cccs3)CC2)c1 (stereo not given) | – | inactive | –
4 | Cc1cc(C)cc(NS(=O)(=O)c2ccc(-c3cc(C)no3)s2)c1 | -34.8% | – | –
5 | COc1cccc(-c2n[nH]c3c2C(c2cccc(O)c2)N(C)C3=O)c1 (stereo not given) | -24.7% | – | –
6 | COc1ccc(NC(=O)Cn2c(=O)cc(C)c3c(C)nn(-c4cccc(Cl)c4C)c32)cc1OC | -21% | – | –
7 | CCc1ccc(CN(Cc2ccco2)C(=O)COc2ccc(Cl)c(C)c2)cc1 | -18.1% | – | –
8 | CCOc1ccc(OCC)c(NS(=O)(=O)c2ccc3[nH]c(=O)ccc3c2)c1 | – | inactive | –
9 | CCN(Cc1ccccc1)Cc1c(O)ccc2c(=O)c(-c3ccc(Cl)cc3Cl)coc12 | 4.83% | – | –
10 | CCCc1nn2c(=O)cc(COC(=O)c3ccc(NC(=O)COc4ccc(F)cc4)cc3)nc2s1 | – | inactive | –
11 | O=C(CSc1nccn1Cc1ccc(F)cc1)NCc1ccccc1 | – | inactive | –
12 | CCCCNC(=O)c1cc(-c2ccc(Cl)c(Cl)c2)on1 | – | inactive | –
13 | COCCNS(=O)(=O)c1cc(-c2nn3c(C)nnc3c3ccccc23)ccc1C | – | inactive | –
14 | Cc1ccc(CNC(=O)CCc2c(C)nc3nc(CNC(=O)OC(C)(C)C)nn3c2C)cc1 | – | inactive | –
15 | CC1CCCN(c2cc3c(cc2F)c(=O)c(S(=O)(=O)c2cccc(Cl)c2)cn3Cc2ccccc2)C1 (stereo not given) | – | inactive | –
16 | CC(=O)c1ccc(N2CCN(c3nc4c(S(=O)(=O)c5ccccc5)nnn4c4ccc(Cl)cc34)CC2)cc1 | -11.3% | – | –
17 | Cc1ccc(C)c(NC(=O)CSC2=Nc3ccccc3N=C(c3ccc(F)cc3)C2)c1 | -0.791% | – | –
18 | CC(=O)N1c2ccc(S(=O)(=O)N3CCCCCC3)cc2CC1C(=O)NCc1ccccc1C (stereo not given) | – | inactive | –
19 | COC(=O)c1ccccc1NC(=O)c1ccc2c(=O)n3c(nc2c1)CCCCC3 | -15.5% | – | –
20 | CCN(CC)S(=O)(=O)c1ccc2c(c1)N(CC(=O)NCC(C)c1ccccc1)C(=O)CO2 (stereo not given) | – | inactive | –
21 | Cc1ccc(C(=O)Nc2cc3c(cc2N2CCCC2)n(C)c(=O)c(=O)n3C)cc1 | 4.66% | – | –
22 | Cc1cccc(N2CCN(c3ccc(C(=O)O)cc3NC(=O)c3ccccc3F)CC2C)c1 (stereo not given) | -4.85% | – | –
23 | CC(C)(C)c1ccc(C(=O)NCC(c2ccco2)S(=O)(=O)c2ccc(F)cc2)cc1 (stereo not given) | – | inactive | –
24 | COc1ccc(-n2c(SCC(=O)Nc3ccc(Cl)c(C)c3)nc3n[nH]c(C)c3c2=N)cc1 | – | inactive | –
25 | COc1ccc(NC(=O)CSC2=Nc3ccccc3C3=NC(CC(=O)NCc4ccccc4OC)C(=O)N23)cc1Cl (stereo not given) | -3.88% | – | –
26 | COc1cc(NC(=O)CCn2nc(C)cc2C)cc(OC)c1OC | 1.35% | – | –
27 | O=C(CSc1nccn1C1CCCC1)Nc1cc(C(F)(F)F)ccc1Cl | -85.1% | – | –
28 | CCN(CC)S(=O)(=O)c1ccc2c(c1)c(=O)c(C(=O)N1CCN(c3cccc(Cl)c3)CC1)cn2C | -8.06% | – | –

Row | SMILES | activation | outcome | Potency
29 | Cc1cccc(-c2nc(SCC(=O)Nc3cc(C)on3)c3c(=O)n(C)c(=O)n(C)c3n2)c1 | – | inactive | –
30 | CCOc1ccccc1N(CC)C(=O)Nc1cn(C)c(=O)c2ccccc12 | – | inactive | –
31 | O=C(NCCCO)c1nn(-c2ccc(Cl)cc2)nc1CO | – | inactive | –
32 | CCCn1c2ccccc2c2cnn(CC(=O)NCCCN3CCCCC3CC)c(=O)c21 (stereo not given) | – | inactive | –
33 | COc1cccc2c1cc1c(=O)n(CC(=O)N3CCN(c4ccccc4)CC3)nc(C)n12 | -14.5% | – | –
34 | COc1ccccc1CNC(=O)Cn1nc(C)c2nn(-c3ccc(Cl)cc3)c(C)c2c1=O | -25.9% | – | –
35 | CCN1CCN(CCCNC(=O)c2cnn(-c3ccc(C)cc3C)c2C2CCN(C(=O)OC(C)(C)C)CC2)CC1 | -12.3% | – | –
36 | COC(=O)c1cc2occc2n1Cc1nc(-c2ccc(C)cc2)oc1C | -6.46% | – | –
37 | COC(=O)c1cc(NC(=O)c2sc3ccccc3c2Cl)cc(C(=O)OC)c1 | -7.08% | – | –
38 | O=C(NCCc1ccccc1)c1ccc2c(c1)N(Cc1ccc(F)cc1)C(=O)c1ccccc1S2(=O)=O | 6.38% | – | –
39 | Cc1cccc(N2CCN(C(=O)Cn3ncc4c5ccccc5n(C)c4c3=O)CC2C)c1 (stereo not given) | -6.58% | – | –
40 | COc1ccc(OCCn2cc(C(=O)C3CCCCC3)c3ccccc32)cc1 | – | inactive | –
41 | CC1CCN(S(=O)(=O)c2ccc3c(c2)N(CC(=O)NCc2ccccc2Cl)C(=O)CO3)CC1 | -14.9% | – | –
42 | Cc1ccccc1OCCSc1nc2ccc(NC(=O)c3ccco3)cc2s1 | -22.6% | – | –
43 | Cc1ccc(OCC(=O)Nc2ccc(Cl)c(-c3nc4ccccc4[nH]3)c2)cc1C | -22.3% | – | –
44 | CCC(=O)N1c2ccccc2CC1C(=O)N1CCN(c2ccccc2F)CC1 (stereo not given) | – | inactive | –
45 | Cc1ccsc1CN(C(=O)c1oc2ccc(Br)cc2c1C)C1CCS(=O)(=O)C1 (stereo not given) | -19.6% | – | –
46 | Cc1cc(C)c(NC(=O)CCc2c(C)nc3c(c(C)nn3C(C)(C)C)c2C)c(C)c1 | – | inactive | –
47 | Cc1[nH]c2ccccc2c1C(c1ccccc1)c1cccs1 (stereo not given) | -5.12% | – | –
48 | COC(=O)c1ccccc1NC(=O)c1ccc(COc2ccccc2Cl)o1 | – | inactive | –
49 | COc1ccc(N2CCN(S(=O)(=O)c3ccc(-c4coc(C)n4)cc3)CC2)cc1 | -12.8% | – | –
50 | Cc1ccc(-c2cnc(NCc3ccc(C(C)C)cc3)n2C)cc1 | -25.2% | – | –
51 | COc1ccc(-c2noc(CCC(=O)N(C)c3ccccc3C)n2)cc1 | -19.3% | – | –
52 | COc1ccccc1NC(=O)Cn1cnc2ccc(S(=O)(=O)N3CCC(C)CC3)cc2c1=O | -5.33% | – | –
53 | CCC(CC)c1nn2cc(-c3ccccc3)nc2s1 | – | inactive | –
54 | COc1ccc(N(C)C(=O)C2CCN(S(=O)(=O)c3cc(Br)cc4c3N(C(C)=O)CC4)CC2)cc1 | -10.4% | – | –
55 | CCc1ccc(NC(=O)CCS(=O)(=O)c2cc3c(cc2Cl)NC(=O)CO3)cc1 | – | inactive | –
